Assay outcomes: PubChem BioAssay, National Center for Advancing Translational Sciences (NCATS)
Shiga inhibitor: A qHTS for Small Molecule Inhibitors of Shiga Toxin | Vero cells, Shiga toxin protein synthesis inhibition reporter | inhibition, % at 38.7 µM | 9.2% of 290,000 active | AID 2315, 2010; in the data active means inhibition mostly above about 28%, no sharp cut-off; inactive means mostly below about 43%; further: 0% is about no effect
Cycloheximide cs: Cycloheximide Counterscreen for Small Molecule Inhibitors of Shiga Toxin; AID 2314, 2010; 12% of 300,000 active; max response, %; cell reporter, cycloheximide protein synthesis inhibition counterscreen; in the data active means max response mostly above about 13%, no sharp cut-off; inactive means mostly below about 14%; further: read at 38.3 µM for the half of the compounds with a filed dose; 0% is about no effect
NS1 inh: qHTS Assay for Inhibitors of Influenza NS1 Protein Function; Potency, µM (top dose mostly 46.1 µM), for the others: at the top dose activity, positive = more growth; 0.4% of 270,000 active; calls by dose curve; further: potency means the concentration at half of the fitted maximal effect; actives are rising curves; nearly all actives have a fitted effect of over 50% in size
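Growth recovery, yeast-based: influenza A NS1 expressed in S. cerevisiae causes slow growth, and suppressors are detected by OD600. The parent strain without NS1 is used as positive control.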
Pf growth 48h: Primary qHTS for delayed death inhibitors of the malarial parasite plastid, 48 hour incubation; P. falciparum luciferase growth in erythrocytes, 48 h; Potency, µM (highest dose often 28.7 µM), without a hit: at the top dose activity change, negative = inhibition, most hits filed as inhibitors; 5.9% of 310,000 active; AID 504832, 2011; further: potency means the concentration at half of the fitted maximal effect; on the % scale 0 is the no-effect control and ±100 the full control effect
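Erythrocytes infected with P. falciparum carrying an integrated firefly luciferase reporter (2% hematocrit, 0.1% parasitemia final) were exposed to compounds in RPMI 1640 with 0.5% Albumax at 37 C, 5% CO2. Growth inhibition was scored as reduced luminescence.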
Giardia FBPA inh: qHTS Assay for Inhibitors of Fructose-1,6-bisphosphate Aldolase from Giardia Lamblia. A8B2U2. purified Giardia FBPA. 0.71% of 290,000 active. Potency, µM (series often up to 59.6 µM), without a hit: at the highest dose activity, negative = inhibition, actives largely listed as inhibitors; further: potency means the concentration at half of the fitted maximal effect; on the % scale 0 is the no-effect control and ±100 the full control effect; nearly all actives have a fitted effect of over 55% in size
Target sequence (A8B2U2 whole entry, looked up): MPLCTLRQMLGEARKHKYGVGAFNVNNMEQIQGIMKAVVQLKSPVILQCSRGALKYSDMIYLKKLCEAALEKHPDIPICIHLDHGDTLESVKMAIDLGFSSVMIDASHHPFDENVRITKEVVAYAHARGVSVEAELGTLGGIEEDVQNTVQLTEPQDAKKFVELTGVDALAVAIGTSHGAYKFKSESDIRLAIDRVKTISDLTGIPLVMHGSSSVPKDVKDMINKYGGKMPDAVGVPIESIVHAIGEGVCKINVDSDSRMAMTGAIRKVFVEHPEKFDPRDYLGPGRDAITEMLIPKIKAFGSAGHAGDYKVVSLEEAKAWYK
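40 nM FBPA preincubated 10 min at RT with compound (up to 57.5 uM final), then substrate plus GAPDH/TPI/NAD/arsenate coupling and diaphorase/resazurin added. Fluorescence read after 20 min at RT, 525/598 nm.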
Pf growth 96h: Primary qHTS for delayed death inhibitors of the malarial parasite plastid, 96 hour incubation; P. falciparum luciferase reporter growth, 96 h; Potency, µM (top dose mostly 28.7 µM), inactives show at the highest dose activity change, negative = inhibition, actives largely listed as inhibitors; 6.9% of 320,000 active; AID 504834, 2011; further: potency means the concentration at half of the fitted maximal effect; on the % scale 0 is the no-effect control and ±100 the full control effect
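Delayed-death screen, second-generation endpoint: infected erythrocytes, 2% hematocrit, 0.05% parasitemia final; 96 hours at 37 C, 5% CO2; luciferase detection reagent; luminescence decrease equals reduced growth.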
Active calls of the source: *. Rows were chosen to be rich in hits. Some 21% of all compounds tested hit in one or more screens of this group. Unless noted, the call rests on the fitted dose curve; in most records, active means well fitted curve in the direction sought with a large enough effect; inconclusive means small, poorly fitted or top-dose-only effect, or another doubt; inactive means no such curve, though single readings can be large; an effect the other way counts as inactive or inconclusive.

`O=C1c2ccccc2-c2onc3ccc(NCc4ccco4)c1c23` gave Shiga inhibitor -6.8, Cycloheximide cs 12.8*, NS1 inh -110.9%, Pf growth 48h -28.0%, Giardia FBPA inh inconclusive and Pf growth 96h 24.8%.
For CCCCOc1ccccc1C(=O)N(Cc1ccc(C)o1)C1CCS(=O)(=O)C1 (centres undefined) the results were Shiga inhibitor -2.7, Cycloheximide cs -0.6, NS1 inh -7.1%, Pf growth 48h 0.0% and Pf growth 96h -27.8%.
For Cc1cccc(NC(=S)/N=C(\N)Nc2nc(C)c3ccc(C)cc3n2)c1 the results were Shiga inhibitor -10.9, Cycloheximide cs -1.1, NS1 inh 24.0%, Pf growth 48h 13.1µM*, Giardia FBPA inh 9.6% and Pf growth 96h inconclusive.
For O=C(C1CCN(S(=O)(=O)c2ccccc2)CC1)N1CCCCCC1 the results were Shiga inhibitor -4.0, Cycloheximide cs -1.3, NS1 inh 11.2%, Pf growth 48h 3.9% and Pf growth 96h inconclusive.
`COc1ccc(C2C(C(=O)Nc3cc(C)on3)c3ccccc3C(=O)N2C)cc1` (centres undefined) gave Shiga inhibitor -1.6, Cycloheximide cs -1.6, NS1 inh -15.1%, Pf growth 48h inconclusive, Giardia FBPA inh 2.1% and Pf growth 96h -8.4%.
For Cc1cc(C)n(-c2nc(NCCC(C)C)c3c4c(sc3n2)COC(C)(C)C4)n1 the results were Shiga inhibitor -9.1, Cycloheximide cs -2.0, NS1 inh 5.5%, Giardia FBPA inh 14.4% and Pf growth 96h 3.7µM*.
For Cc1ccccc1C(=O)c1cccn1CC(=O)NCC1CCCO1 (centres undefined) the results were Shiga inhibitor -23.2, Cycloheximide cs -0.6, NS1 inh -0.4%, Pf growth 48h -2.4%, Giardia FBPA inh -0.3% and Pf growth 96h 10.4µM*.
CCCCOc1ccc(S(=O)(=O)Nc2cccnc2)cc1 was read as Shiga inhibitor -8.9, Cycloheximide cs 13.0, NS1 inh -10.4%, Pf growth 48h 0.0%, Giardia FBPA inh 2.4% and Pf growth 96h 2.33µM*.
`C/C(=N\NC(=S)NC(C)C)c1cccc([N+](=O)[O-])c1` gave Shiga inhibitor -0.7, Cycloheximide cs -1.3, NS1 inh 4.7%, Pf growth 48h -16.3%, Giardia FBPA inh -8.8% and Pf growth 96h inconclusive.
For C=C(C)COc1ccc(-c2[nH]ncc2-c2ccccc2OC)c(O)c1 the results were Shiga inhibitor -18.3, Cycloheximide cs -5.5, NS1 inh -112.5%, Pf growth 48h 3.29µM*, Giardia FBPA inh -20.0% and Pf growth 96h 11.9%.
`S=C(N/N=C/c1ccccc1Cl)Nc1ccccc1` gave Shiga inhibitor 122.3*, Cycloheximide cs 54.4*, NS1 inh 30.2%, Pf growth 48h inconclusive, Giardia FBPA inh 2.8% and Pf growth 96h inconclusive.
For O=C(Nc1c2c(nc3ccccc13)CCCC2)c1ccccc1Cl the results were Shiga inhibitor -9.2, Cycloheximide cs -4.6, NS1 inh 12.5%, Pf growth 48h 18.1%, Giardia FBPA inh 2.9% and Pf growth 96h -17.8%.
Screening COc1ccc(/C=C(\C#N)C(=O)NC(C)c2ccccc2)cc1O (centres undefined) returned Shiga inhibitor 16.6, Cycloheximide cs 12.9*, NS1 inh -52.7%, Pf growth 48h inconclusive, Giardia FBPA inh 10.6% and Pf growth 96h -3.6%.
CN(C)CCN(C(=O)c1ccc2ccccc2c1)c1nc2c(F)cc(F)cc2s1 was read as Shiga inhibitor -2.5, Cycloheximide cs 9.0, NS1 inh -50.6%, Pf growth 48h 27.2%, Giardia FBPA inh -17.8% and Pf growth 96h 4.2%.
O=C(NCc1ccccn1)c1ccc(CNS(=O)(=O)c2cccc(Cl)c2)cc1 was read as Shiga inhibitor -15.9, Cycloheximide cs -2.0, NS1 inh -0.9%, Pf growth 48h 5.7%, Giardia FBPA inh 5.0% and Pf growth 96h -7.8%.
`Cc1ccn(CC(=O)N2CCCC(Nc3ccc(F)c(F)c3)C2)n1` (centres undefined) gave Shiga inhibitor -18.6, Cycloheximide cs 7.7, NS1 inh -5.1%, Pf growth 48h inconclusive and Pf growth 96h 1.9%.
Screening COc1ccc(CC(=O)OCC(=O)c2ccc(OC)c(OC)c2)cc1 returned Pf growth 48h -1.1% and Pf growth 96h 17.7%.
For O=C(N[C@@H](Cc1ccccc1)C(=O)OCc1ccccc1)c1nc[nH]c1C(=O)NC(c1ccccc1)c1ccccc1 the results were Shiga inhibitor 37.8, Cycloheximide cs 9.6, NS1 inh 7.5%, Pf growth 48h 1.31µM*, Giardia FBPA inh -8.3% and Pf growth 96h 9.28µM*.
`O=C(O)c1cc(S(=O)(=O)NC(CO)C(O)c2ccc([N+](=O)[O-])cc2)ccc1Br` (centres undefined) gave Shiga inhibitor -7.9, Cycloheximide cs -0.3, NS1 inh 18.7%, Pf growth 48h -12.2%, Giardia FBPA inh -3.3% and Pf growth 96h inconclusive.
For O=C(CN1C(=O)CC(c2ccccc2)=Nc2ccccc21)NCc1ccccc1 the results were Shiga inhibitor 16.5, Cycloheximide cs -1.6, NS1 inh 0.4%, Pf growth 48h -0.7%, Giardia FBPA inh -7.7% and Pf growth 96h 1.6%.
`NC(N)=NCCC[C@H](NC(=O)c1ccccc1)C(=O)Nc1ccc([N+](=O)[O-])cc1` gave Shiga inhibitor -6.1, Cycloheximide cs -7.5 and Giardia FBPA inh -0.1%.
Screening O=S(=O)(c1cccc2cccnc12)N1CCN(c2ccc(F)cc2)CC1 returned Shiga inhibitor -5.6, Cycloheximide cs -2.5, NS1 inh -11.1%, Pf growth 48h -7.2%, Giardia FBPA inh 6.8% and Pf growth 96h 14.7µM*.
`Cc1ccc(Nc2nc(N)nc(CN3CCN(C)CC3)n2)cc1` gave Shiga inhibitor 81.3, Cycloheximide cs 32.2*, NS1 inh 4.9%, Pf growth 48h 34.8% and Giardia FBPA inh -7.1%.
`C#CCOCCOCCOCCNc1nc(N2CCN(C(=O)[C@H]([C@@H](C)O)n3cc(CCCCN)nn3)CC2)nc(N2CCN(C(=O)[C@H]([C@@H](C)CC)n3cc(CCCCN)nn3)CC2)n1` gave Pf growth 48h 7.2% and Pf growth 96h 68.2%.
For CC(Oc1ccc(Cl)cc1Cl)C(=O)NNC(=O)c1cccnc1 (centres undefined) the results were Shiga inhibitor 3.0, Cycloheximide cs 2.4, NS1 inh -5.4%, Pf growth 48h 5.9%, Giardia FBPA inh -0.2% and Pf growth 96h 21.4%.
For CCC(C)NC(=O)CSc1nc2c(sc(=S)n2Cc2ccco2)c(=O)n1-c1ccccc1 (centres undefined) the results were Shiga inhibitor -14.7, Cycloheximide cs -2.5, NS1 inh 0.5%, Giardia FBPA inh 0.5% and Pf growth 96h 75.8%.
CCOC(=O)c1ccc(NC(=S)NC(=O)C2CCCC2)cc1 was read as Shiga inhibitor 21.3, Cycloheximide cs 26.8*, NS1 inh -15.1%, Pf growth 48h inconclusive and Pf growth 96h 43.2%.
Screening Cc1ccc(NC(=O)c2cc([N+](=O)[O-])ccc2NCc2cccnc2)cc1 returned Shiga inhibitor -15.7, Cycloheximide cs 8.2, NS1 inh 2.4%, Pf growth 48h 13.1µM*, Giardia FBPA inh -1.6% and Pf growth 96h inconclusive.
`O=C(CCC1N=C2c3ccccc3N=C(SCc3cccc(Cl)c3)N2C1=O)NCc1ccco1` (centres undefined) gave Shiga inhibitor 24.3, Cycloheximide cs 15.4*, NS1 inh -8.0%, Pf growth 48h inconclusive and Giardia FBPA inh 3.1%.
Screening COc1cc(/C=C/C(=O)OCC(=O)Nc2ccc3c(c2)OCCO3)ccc1O returned Shiga inhibitor 16.9, Cycloheximide cs 3.7, NS1 inh 15.8%, Pf growth 48h 18.0%, Giardia FBPA inh -7.6% and Pf growth 96h 31.7%.
